# Test results reported in the supplement of paper PMC10849652.
# Of roughly 8,800 targets only a part is listed; those with a hit were picked by preference. About 0.5% of all pairs of compound and target were hits. Values without a mark were called inactive.
# Experiments:
# Assay in all cases: log2 fold change, soluble protein after heating vs DMSO (PISA); higher = thermal stabilisation; K562 lysate, 10 uM; active = over 0.2 and 3.5 SD of the protein, either way, in both replicates (recomputed)
# [1] = compound: Cc1cn(-c2cc(NC(=O)c3ccc(C)c(Nc4nccc(-c5cccnc5)n4)c3)cc(C(F)(F)F)c2)cn1 [nilotinib]
# Method in brief: (§1)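 The values are log-two fold changes in thermal stability compared with solvent controls and come from duplicates. They were obtained by TMTpro 16plex LC-MS/MS, with channel sums equalised, on the supernatant after 21,000xg for 90 min. That supernatant came from crude K562 extract at 1 mg/mL protein treated with 10 μM compound for 30 min, heated for 3 min across 48°C-58°C, pooled and brought to 0.5% NP-40 at 4°C.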
# [2] = compound: Cc1nc(Nc2n[nH]c3c2CN(C(=O)N[C@H](CN(C)C)c2ccccc2)C3(C)C)c2sccc2n1
# Method in brief: as §1
# [3] = compound: Cc1nc(Nc2ncc(C(=O)Nc3c(C)cccc3Cl)s2)cc(N2CCN(CCO)CC2)n1 [dasatinib]
# Method in brief: as §1
# [4] = compound: Cc1ncc(-c2ccnc(Nc3ccc(S(C)(=O)=O)cc3)n2)n1C(C)C
# Method in brief: as §1
# [5] = compound: Cn1cc(-c2ccc3c(c2)CCN3C(=O)Cc2cccc(C(F)(F)F)c2)c2c(N)ncnc21
# Method in brief: as §1
# [6] = compound: Cn1cc(CNCC2CCN(c3ncc(C(=O)NO)cn3)CC2)c2ccccc21 [quisinostat]
# Method in brief: as §1
# [7] = compound: Cn1cncc1[C@@](N)(c1ccc(Cl)cc1)c1ccc2c(c1)c(-c1cccc(Cl)c1)cc(=O)n2C [tipifarnib]
# Method in brief: as §1
# [8] = compound: NC(=O)Nc1cc(-c2cccc(F)c2)sc1C(=O)N[C@H]1CCCNC1
# Method in brief: as §1
# [9] = compound: NC(=O)c1cnc(N[C@@H]2CCCC[C@@H]2N)nc1Nc1cccc(-n2nccn2)c1
# Method in brief: as §1
# [10] = compound: NC1(c2ccc(-c3nc4ccn5c(=O)[nH]nc5c4cc3-c3ccccc3)cc2)CCC1
# Method in brief: as §1
# [11] = compound: NCC(=O)Nc1ccc(-n2nc(C(F)(F)F)cc2-c2ccc3c(ccc4ccccc43)c2)cc1
# Method in brief: as §1
# [12] = compound: O=C(CCCCCCC(=O)Nc1ccccc1)NO [vorinostat]
# Method in brief: as §1
# [13] = compound: O=C(O)c1ccc2c(c1)nc(Nc1cccc(Cl)c1)c1ccncc12 [silmitasertib]
# Method in brief: as §1
# [14] = compound: O=C1NC(=O)C(c2cnc3ccccn23)=C1c1cn2c3c(cc(F)cc13)CN(C(=O)N1CCCCC1)CC2
# Method in brief: as §1
# [15] = compound: c1cn2cc(-c3ccc4cn[nH]c4c3)nc(Nc3ccc(N4CCOCC4)cc3)c2n1 [entospletinib]
# Method in brief: as §1
# UniProt Q9BXW9, sequence (Q9BXW9 whole entry, looked up): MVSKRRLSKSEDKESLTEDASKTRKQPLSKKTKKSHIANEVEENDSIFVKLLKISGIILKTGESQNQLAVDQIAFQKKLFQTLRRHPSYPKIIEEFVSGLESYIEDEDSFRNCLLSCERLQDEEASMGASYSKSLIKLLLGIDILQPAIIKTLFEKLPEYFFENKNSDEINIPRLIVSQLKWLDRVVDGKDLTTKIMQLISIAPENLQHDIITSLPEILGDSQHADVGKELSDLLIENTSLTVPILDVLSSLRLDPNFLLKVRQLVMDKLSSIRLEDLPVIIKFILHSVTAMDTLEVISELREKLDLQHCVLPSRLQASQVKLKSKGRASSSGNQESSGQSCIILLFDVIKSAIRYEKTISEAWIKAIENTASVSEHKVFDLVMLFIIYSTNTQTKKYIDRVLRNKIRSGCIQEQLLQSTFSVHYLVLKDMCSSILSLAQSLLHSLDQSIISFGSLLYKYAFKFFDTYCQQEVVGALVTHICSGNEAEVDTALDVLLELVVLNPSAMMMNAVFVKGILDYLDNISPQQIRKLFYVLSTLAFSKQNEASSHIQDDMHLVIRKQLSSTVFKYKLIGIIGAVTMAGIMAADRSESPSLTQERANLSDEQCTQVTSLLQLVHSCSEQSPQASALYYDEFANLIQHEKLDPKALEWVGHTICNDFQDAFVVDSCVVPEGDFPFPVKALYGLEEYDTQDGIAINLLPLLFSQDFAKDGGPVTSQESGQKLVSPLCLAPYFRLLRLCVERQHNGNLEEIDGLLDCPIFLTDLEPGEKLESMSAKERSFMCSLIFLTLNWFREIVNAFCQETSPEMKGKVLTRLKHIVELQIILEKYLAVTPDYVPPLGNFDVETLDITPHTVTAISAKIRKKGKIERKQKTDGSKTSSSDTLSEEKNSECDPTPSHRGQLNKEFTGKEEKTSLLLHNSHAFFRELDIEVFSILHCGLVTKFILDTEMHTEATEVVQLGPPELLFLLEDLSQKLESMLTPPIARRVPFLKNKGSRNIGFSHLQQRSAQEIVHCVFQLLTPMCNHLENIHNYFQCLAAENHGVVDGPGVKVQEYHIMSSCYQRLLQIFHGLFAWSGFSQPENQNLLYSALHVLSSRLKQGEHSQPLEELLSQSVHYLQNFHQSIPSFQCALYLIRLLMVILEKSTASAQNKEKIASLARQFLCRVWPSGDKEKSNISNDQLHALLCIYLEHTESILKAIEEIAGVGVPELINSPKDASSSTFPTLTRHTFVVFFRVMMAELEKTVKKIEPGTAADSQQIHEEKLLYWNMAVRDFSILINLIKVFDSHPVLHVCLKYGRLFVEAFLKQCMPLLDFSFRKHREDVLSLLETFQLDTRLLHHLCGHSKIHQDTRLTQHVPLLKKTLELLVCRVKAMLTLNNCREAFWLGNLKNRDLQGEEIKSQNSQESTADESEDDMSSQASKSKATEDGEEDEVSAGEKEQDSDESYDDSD
# UniProt P06733, sequence (P06733 whole entry, looked up): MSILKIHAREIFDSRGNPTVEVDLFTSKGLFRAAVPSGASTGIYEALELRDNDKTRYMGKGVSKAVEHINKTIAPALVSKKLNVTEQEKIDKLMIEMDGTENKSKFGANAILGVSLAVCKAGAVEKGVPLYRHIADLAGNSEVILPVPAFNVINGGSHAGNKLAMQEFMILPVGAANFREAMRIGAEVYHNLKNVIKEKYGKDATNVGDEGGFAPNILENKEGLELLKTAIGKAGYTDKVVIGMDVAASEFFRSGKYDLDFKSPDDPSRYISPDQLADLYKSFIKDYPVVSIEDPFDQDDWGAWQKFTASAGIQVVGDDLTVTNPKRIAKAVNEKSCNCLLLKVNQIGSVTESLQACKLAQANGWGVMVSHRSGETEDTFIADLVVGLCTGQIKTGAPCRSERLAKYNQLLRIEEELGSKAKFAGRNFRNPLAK
# UniProt Q96G46, sequence (Q96G46 whole entry, looked up): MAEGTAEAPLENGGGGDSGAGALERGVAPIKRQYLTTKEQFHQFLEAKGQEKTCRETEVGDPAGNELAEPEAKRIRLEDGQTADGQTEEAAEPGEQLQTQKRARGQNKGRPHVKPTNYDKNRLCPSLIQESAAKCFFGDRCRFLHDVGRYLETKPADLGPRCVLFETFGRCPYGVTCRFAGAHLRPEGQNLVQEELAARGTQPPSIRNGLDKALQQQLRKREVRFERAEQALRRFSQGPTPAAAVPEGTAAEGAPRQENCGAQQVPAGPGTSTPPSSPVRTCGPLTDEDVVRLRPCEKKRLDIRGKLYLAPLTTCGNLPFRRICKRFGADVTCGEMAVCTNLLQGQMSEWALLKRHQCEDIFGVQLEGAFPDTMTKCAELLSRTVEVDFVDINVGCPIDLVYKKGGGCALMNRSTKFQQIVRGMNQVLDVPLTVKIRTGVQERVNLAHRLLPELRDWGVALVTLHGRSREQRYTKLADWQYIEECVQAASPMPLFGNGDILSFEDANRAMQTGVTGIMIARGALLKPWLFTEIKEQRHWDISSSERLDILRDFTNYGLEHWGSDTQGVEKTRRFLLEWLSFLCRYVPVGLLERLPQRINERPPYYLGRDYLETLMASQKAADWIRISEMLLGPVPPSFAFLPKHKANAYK
# UniProt P11413, sequence (P11413 whole entry, looked up): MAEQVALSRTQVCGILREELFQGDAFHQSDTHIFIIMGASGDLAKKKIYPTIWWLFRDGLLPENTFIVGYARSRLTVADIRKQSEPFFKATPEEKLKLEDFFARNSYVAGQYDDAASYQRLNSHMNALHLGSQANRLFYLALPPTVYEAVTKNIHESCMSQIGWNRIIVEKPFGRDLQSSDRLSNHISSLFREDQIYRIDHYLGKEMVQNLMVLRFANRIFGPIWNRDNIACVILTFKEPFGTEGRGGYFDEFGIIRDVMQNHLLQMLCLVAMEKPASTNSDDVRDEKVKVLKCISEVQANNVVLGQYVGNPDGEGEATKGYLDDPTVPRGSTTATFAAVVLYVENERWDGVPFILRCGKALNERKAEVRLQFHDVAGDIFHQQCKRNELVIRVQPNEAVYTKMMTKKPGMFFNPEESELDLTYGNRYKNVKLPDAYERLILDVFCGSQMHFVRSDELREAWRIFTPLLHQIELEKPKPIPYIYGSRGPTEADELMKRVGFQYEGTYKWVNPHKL
# UniProt Q9H4H8, sequence (Q9H4H8 whole entry, looked up): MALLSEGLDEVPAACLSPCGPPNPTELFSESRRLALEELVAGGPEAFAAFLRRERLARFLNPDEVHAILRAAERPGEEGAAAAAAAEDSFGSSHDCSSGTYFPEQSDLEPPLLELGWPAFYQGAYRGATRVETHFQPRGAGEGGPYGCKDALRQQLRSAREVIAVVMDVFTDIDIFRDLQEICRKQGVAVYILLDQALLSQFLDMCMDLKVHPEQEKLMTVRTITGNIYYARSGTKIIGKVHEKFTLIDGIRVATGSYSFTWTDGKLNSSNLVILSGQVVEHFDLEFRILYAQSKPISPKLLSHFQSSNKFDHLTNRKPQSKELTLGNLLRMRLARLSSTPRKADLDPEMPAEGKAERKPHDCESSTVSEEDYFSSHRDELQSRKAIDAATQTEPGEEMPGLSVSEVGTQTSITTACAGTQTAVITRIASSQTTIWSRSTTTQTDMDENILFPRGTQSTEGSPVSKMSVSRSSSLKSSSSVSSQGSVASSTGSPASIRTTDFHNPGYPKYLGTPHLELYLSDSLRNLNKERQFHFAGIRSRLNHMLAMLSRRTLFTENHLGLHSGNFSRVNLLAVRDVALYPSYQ
# UniProt O95571, sequence (O95571 whole entry, looked up): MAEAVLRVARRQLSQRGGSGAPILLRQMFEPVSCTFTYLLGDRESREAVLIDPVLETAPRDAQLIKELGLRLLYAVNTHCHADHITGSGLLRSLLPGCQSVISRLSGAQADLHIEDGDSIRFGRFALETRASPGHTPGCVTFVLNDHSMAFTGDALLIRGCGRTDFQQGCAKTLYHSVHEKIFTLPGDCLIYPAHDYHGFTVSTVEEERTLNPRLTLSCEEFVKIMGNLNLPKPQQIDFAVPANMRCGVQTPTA
# UniProt Q9NV70, sequence (Q9NV70 whole entry, looked up): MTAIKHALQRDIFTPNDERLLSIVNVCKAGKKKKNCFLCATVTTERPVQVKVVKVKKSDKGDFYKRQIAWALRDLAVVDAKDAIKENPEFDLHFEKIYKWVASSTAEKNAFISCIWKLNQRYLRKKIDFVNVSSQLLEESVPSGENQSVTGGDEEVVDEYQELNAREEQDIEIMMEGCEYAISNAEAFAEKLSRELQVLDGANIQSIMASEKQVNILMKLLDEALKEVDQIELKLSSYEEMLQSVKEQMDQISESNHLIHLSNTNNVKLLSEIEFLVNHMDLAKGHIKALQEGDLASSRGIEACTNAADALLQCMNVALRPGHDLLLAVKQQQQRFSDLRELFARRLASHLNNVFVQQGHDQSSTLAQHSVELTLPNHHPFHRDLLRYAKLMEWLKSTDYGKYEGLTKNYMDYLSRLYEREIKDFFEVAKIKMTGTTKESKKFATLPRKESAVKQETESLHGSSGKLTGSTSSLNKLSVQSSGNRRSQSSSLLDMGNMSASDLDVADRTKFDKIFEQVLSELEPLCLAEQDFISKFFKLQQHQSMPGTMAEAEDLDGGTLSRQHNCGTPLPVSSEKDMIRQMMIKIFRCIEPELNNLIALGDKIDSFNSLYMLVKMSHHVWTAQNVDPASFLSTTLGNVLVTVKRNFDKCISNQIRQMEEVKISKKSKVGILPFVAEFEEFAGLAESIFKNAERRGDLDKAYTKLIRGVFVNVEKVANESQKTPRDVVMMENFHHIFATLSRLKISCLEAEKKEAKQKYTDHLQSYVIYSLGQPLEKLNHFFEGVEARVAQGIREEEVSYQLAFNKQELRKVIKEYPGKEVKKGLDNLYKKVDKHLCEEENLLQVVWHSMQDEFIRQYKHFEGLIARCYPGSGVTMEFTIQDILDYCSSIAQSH
Target,log2 fold change [1],log2 fold change [2],log2 fold change [3],log2 fold change [4],log2 fold change [5],log2 fold change [6],log2 fold change [7],log2 fold change [8],log2 fold change [9],log2 fold change [10],log2 fold change [11],log2 fold change [12],log2 fold change [13],log2 fold change [14],log2 fold change [15]
FANCD2 isoform 1 (UniProt Q9BXW9),0.015,-0.002,-0.066,0.048,0,-0.238 (active),-0.037,0.018,0.033,-0.124,0.078,-0.25 (active),-0.012,0.008,-0.005
G6PD isoform 2 (UniProt P11413),0.013,-0.008,0.01,-0.012,-0.01,-0.021,0.016,0.012,-0.035,0.008,0.008,-0.46 (active),-0.008,-0.003,0.032
DUS3L (UniProt Q96G46),0.008,-0.022,-0.019,-0.014,0.004,-0.098,-0.017,0.026,0,-0.021,0.002,-0.08,0.036,-0.007,0.014
FLAD1 (UniProt Q8NFF5),0.051,-0.026,0.002,0.024,0.019,-0.129,0,0.03,0.017,-0.026,-0.012,-0.397 (active),0.102,-0.005,0.037
GGT7 (UniProt Q9UJ14),-0.061,-0.023,-0.083,0.014,-0.012,0.092,-0.008,0.071,0.007,0.02,-0.094,0.244 (active),-0.017,0.015,-0.056
GALNT2 (UniProt Q10471),-0.02,-0.054,0.003,0.008,0.008,0.081,-0.067,-0.004,-0.002,-0.031,-0.018,0.069,0.008,-0.09,-0.034
DTWD1 (UniProt Q8N5C7),0.007,-0.039,-0.034,0.01,-0.02,-0.067,-0.007,0.002,-0.008,0.049,0.059,-0.27 (active),-0.022,-0.028,0.036
EFCAB14 (UniProt O75071),-0.16,0.016,0.049,0.001,-0.005,-0.001,0.013,0.053,-0.005,0.013,0.039,0.327 (active),-0.054,0.029,0.013
FAM83D (UniProt Q9H4H8),-0.042,0.004,-0.026,0.008,-0.033,-0.061,-0.02,-0.019,0.05,0.01,0,-0.243 (active),0.031,-0.004,0.021
FBLL1 (UniProt A6NHQ2),0.006,-0.015,-0.048,-0.101,0,-0.07,-0.009,0.026,-0.037,0,0.006,0.094,0.034,-0.017,-0.014
FUBP3 (UniProt Q96I24),-0.201,-0.016,-0.094,0.012,0.01,-0.029,-0.009,0.043,-0.005,0.032,-0.001,-0.325 (active),-0.032,0.047,-0.065
EXTL2 (UniProt Q9UBQ6),0.07,-0.085,0.127,0.081,0.13,-0.146,0.017,0.035,-0.068,0.003,-0.171,0.189,-0.053,0.01,-0.036
FAM76B (UniProt Q5HYJ3),-0.044,0.019,0.093,-0.004,0.005,-0.028,-0.019,-0.032,-0.026,-0.07,-0.018,0.026,0,0.012,-0.014
ENO1 isoform 2 (UniProt P06733),0.01,-0.009,0.021,-0.036,-0.012,-0.038,0.035,-0.007,-0.008,0.004,-0.008,0.099,0.045,0.005,-0.05
EIF2AK1 (UniProt Q9BQI3),-0.006,0.211,-0.027,-0.154,0.078,-0.077,0.007,-0.031,0.062,0.021,-0.089,-0.18,0.03,-0.059,0.009
GATAD2A isoform 3 (UniProt Q86YP4),0.041,0.001,0.006,-0.009,0.001,-0.074,-0.009,0.032,0.002,-0.024,0.023,-0.213 (active),-0.028,0.019,-0.001
FOXK1 (UniProt P85037),-0.006,-0.014,-0.065,-0.038,0.004,-0.031,-0.042,-0.002,-0.011,0.007,0.022,-0.414 (active),-0.026,-0.048,0.038
EXOC1 (UniProt Q9NV70),-0.005,0.013,-0.067,0.013,0.097,0.024,0.005,0.024,0.012,-0.032,-0.019,-0.45 (active),0.075,-0.019,0.019
ETHE1 (UniProt O95571),0.25 (active),-0.124,-0.037,0.095,-0.046,-0.015,-0.181,0.055,0,-0.002,-0.01,-0.113,0.009,0,-0.02
ERCC4 (UniProt Q92889),-0.047,-0.002,0.01,-0.05,0.033,-0.105,-0.007,0.041,0.027,-0.004,0.026,-0.241 (active),0.002,-0.065,0.021
